About 83,000 compounds went through this panel and 20% of them were active in at least one assay; those are over-represented in the sample as a whole.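 Treatment: one concentration, 48 hours, 96-well format. Scoring: percent growth, with anything below 10 considered active.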 A number with no mark means an inactive call. Active and inactive are the calls of the source.

Common to all, as to test: NCI-60 one-dose screen, 48 h (100 = growth as untreated, 0 = no growth, -100 = all killed)
Common to all, as to conditions: 10 µM unless noted

The subject of test [1] is NCI-H23 lung.
In test [2] the test system is NCI-H226 lung.
In test [3] the test system is NCI-H322M lung.
Test [4] has as its system HOP-62 NSCLC.
The test system of test [5] is NCI-H460 lung.
For test [6], the system named is HOP-92 NSCLC.
Test [7] deals with NCI-H522 lung.
The subject of test [8] is A549/ATCC NSCLC.
Test [9] deals with 786-0 renal.
The test system of test [10] is COLO 205 colon.

For `C=CC[n+]1ccc(-c2cc[n+](CC=C)cc2)cc1`, the growth in [1] was 78.8%; in test [2], 99%; in [3], 95.7%; in test [4], 83.7%; in test [5] it was 91.9%; in test [6] it was 111%. Moreover, the growth in test [7] was 19.7%; in test [8], 71.9%; in test [9] it was 109%; in test [10], 9.91% (active).
For the compound `Cc1cc(NC(=O)NCc2ccc(N3C(N)=NC(N)=NC3(C)C)cc2)ccc1S(=O)(=O)F`, the growth in [1] was 29.2%; in [2], 101%; in test [3], 54.7%; in [4], 23.4%; in test [5], 4.48% (active); in [6], 88.9%. The growth in test [7] is 16.5%; in [8], -3.03% (active); in test [9] it was 26.2%; in [10], 29.3%.
As for `COc1cc2c(c(OC)c1OC)-c1ccc([O-])c(=O)cc1[C@@H](NC(C)=O)CC2.COc1cc2c(c(OC)c1OC)-c1ccc([O-])c(=O)cc1[C@@H](NC(C)=O)CC2.[Cu+2]`, the growth in test [1] is 27.1%; in test [2] it was 37.8%; in test [3], 57%; in test [4] it was 27.4%; in [5], 5.2% (active); in test [6], 9.89% (active). Also, the growth in [7] is -24.5% (active); in test [8] it was 45.1%; in [9] it was 43%; in test [10], 9.04% (active).
As to `CC12CCC3C(C=CC4=C(N)C(=O)CCC43C)C1CCC2=O` (stereo not given), the growth is 74.1% in test [1]; 96.3% in test [2]; 88.4% in [3]; 112% in test [4]; 83.8% in [5]; 61.9% in test [6]. In addition, the growth is 76.6% in test [7], 103% in [8], 89.3% in test [9] and 121% in [10].
Take `O=[N+]([O-])c1c(Br)sc(Br)c1[N+](=O)[O-]`: the growth is 37.3% in test [1]; 87.8% in [2]; 84.9% in test [3]; 75.2% in test [4]; 75.1% in test [5]; 43% in [6]. Further, the growth in test [7] was -72.9% (active); in test [8], 77.3%; in [9] it was -36% (active); in test [10], -77.7% (active).
For `CC1=C([Te]c2ccc(O)cc2)C(=O)c2ccccc2C1=O`, the growth in [1] is -19.6% (active); in test [2], -35.4% (active); in [3], 22.3%; in test [4], -25.2% (active); in test [5], -27.6% (active); in test [6] it was -56.5% (active). For the same compound, the growth in test [7] is 0.775% (active); in test [8], 6.97% (active); in test [9], -1.41% (active); in [10], -88.5% (active).
Turning to `CC[C@H](C)[C@H](NC(=O)C12C3C4C1C1C2C3C41NC(C)=O)C(=O)N(C)[C@H](C[C@@H](OC(C)=O)c1nc(C(=O)N[C@@H](Cc2ccccc2)C[C@H](C)C(=O)OC)cs1)C(C)C` (stereo not given in full), the growth in test [1] is 25.1%; in test [2], 31.7%; in test [3] it was 51.5%; in test [4], 22.4%; in test [5], 3.63% (active); in test [6], 30.2%. In addition, the growth in test [7] is 6.65% (active); in test [8] it was 27.7%; in test [9], 12%; in [10], -26.1% (active).
Regarding `CCOP1(=O)CC(C)=C(Cl)C(P(=O)(OCC)OCC)C1` (stereo not given), the growth in [1] is 91.5%; in test [2], 103%; in [3], 124%; in [4] it was 93.9%; in test [5], 112%; in test [6], 89.1%. For the same compound, the growth in test [7] is 71.3%; in test [8], 90.4%; in test [9], 115%; in test [10], 94.1%.
Consider `C[C@@H]1CCC2[C@@H](C)[C@H](OC(=O)CCC(=O)NCCNC(=O)Cc3cc(=O)oc4cc(N(C)C)ccc34)O[C@@H]3O[C@]4(C)CC[C@@H]1C23OO4` (stereo not given in full), for which the growth in test [1] was 21.5%; in [2], 65.3%; in [3], 79.2%; in [4], 82.8%; in [5], 39.4%; in test [6], 29.3%. The growth is -4.8% (active) in [7], 51.4% in test [8], 36.7% in test [9] and 47.6% in test [10].
As for `Cc1ccc(S(=O)(=O)C(Cl)(Cl)Cl)cc1`, the growth in test [1] is 98.3%; in test [2], 80.4%; in test [3], 105%; in [4], 90.2%; in test [5], 104%; in test [6] it was 82.3%. Also, the growth in test [7] is 76.2%; in test [8], 77.2%; in test [9], 88.5%; in test [10] it was 99.4%.
For the compound `CC(C)OC(=O)[C@H](C)NP(=O)(Oc1ccccc1)C1CCCN(O)C1=O` (stereo not given in full), the growth is 89.6% in [1]; 70.9% in test [2]; 84.6% in [3]; 111% in test [4]; 105% in test [5]; 104% in test [6]. The growth in test [7] was 97.6%; in test [8], 105%; in test [9] it was 94.3%; in test [10], 93.1%.
Regarding `c1ccc(COc2ccc3[nH]cc(CCN(Cc4ccccc4)Cc4ccccc4)c3c2)cc1`, the growth is 77.5% in test [1]; 73.8% in test [2]; 100% in [3]; 99.4% in test [4]; 91.6% in [5]; 81.6% in test [6]. Also, the growth in test [7] was 82.9%; in test [8], 85.2%; in test [9], 91.9%; in [10] it was 101%.
With `COC(=O)[C@H](Cc1ccccc1)NC(=O)c1csc([C@@H](C[C@H](C(C)C)N(C)C(=O)[C@@H](NC(=O)[C@H]2CCCCN2C)C2CC2)OC(C)=O)n1`, the growth is 23.9% in [1]; 27.7% in [2]; 46.1% in test [3]; -2.57% (active) in [4]; 1.93% (active) in [5]; -3.94% (active) in test [6]. In addition, the growth in test [7] is -28.7% (active); in [8], 14.2%; in test [9], 11.7%; in test [10], -66.6% (active).

These data come from PubChem BioAssay (NCI).
